Bioassay records from PubChem BioAssay.
The entries come from a sample that favours hits as a whole.
IkB sig inh = suppresses IkB signaling in ABC-DLBCL reporter cells; ABC-DLBCL IkBa-CBG/CBR dual luciferase ratio, 4 h; response scale: scaled: untreated 0%, proteasome inhibitor 100%; Potency, µM (top dose mostly 57.1 µM), for inactives: at the highest dose IkBa stabilization activation; 0.04% of 110,000 active; AID 445; active = well fitted curve in the direction sought with a large enough effect in the signal ratio, not every such curve was filed as active; inconclusive = small, poorly fitted or top-dose-only effect, or a change in a side signal; the % refers to the signal ratio;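 also: potency is read from the fitted curve at half-maximal effect; the direction sought is a rising ratio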
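Curves were fitted separately to fusion (green), unfused (red) and ratio luminescence, then classed by r2, magnitude and activity. Cells: OCI-Ly3, 4 h compound plus doxycycline at 37C; 10 uM MG-132 defined full response.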
CRE Fsk mod = alters forskolin-stimulated CRE reporter signaling in CHO cells. Potency, µM (top dose mostly 38.2 µM), for the others: at the highest dose activity change, negative = inhibition, actives largely listed as activators. AID 662. 2.5% of 71,000 active. CHO CRE-bla reporter (cAMP response element driving beta-lactamase), forskolin EC10, beta-lactamase ratio; active = well fitted activation curve with a large enough effect in the signal ratio, with a control signal flat, not every such curve was filed as active; inconclusive = small, poorly fitted or top-dose-only effect, or effect the other way, or a change in a side signal; the % refers to the signal ratio; also: potency is read from the fitted curve at half-maximal effect; % of control where 0% means no effect
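Modulation of forskolin signalling: compounds in titration series added with EC10 NKH 477 to CHO cells carrying a CRE-driven beta-lactamase reporter, 3 h, 37C. CCF4 FRET ratio (460/530 nm, ex 405 nm) gives %activity and AC50.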
GFP derepression = epigenetic modulators derepressing GFP locus in mouse cells | mouse C127i GFP locus derepression, cytometry, 30 h | Potency, µM (doses to about 46.1 µM), for inactives: at the top dose GFP derepression (activation) | 0.09% of 68,000 active | AID 597; also: % of control where 0% means no effect
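Murine C127i mammary cells carrying a silenced, stably integrated CMV-driven GFP reporter were treated with compound for 30 hours at 37 C. After PBS washes, GFP-positive cells were counted by laser-scanning microplate cytometry.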
Peg3 imprint = inducers of genomic imprint erasure in mouse ES cells | mouse ES Peg3-LacZ reporter, beta-gal luminescence, 40 h | Potency, µM (top dose mostly 60.7 µM), for the others: at the top dose activity change, positive = activation, most hits filed as activators | 0.02% of 110,000 active; also: potency is read from the fitted curve at half-maximal effect
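Gelatin-coated wells received 300 freshly trypsinized female ES cells with a Peg3LacZ-Neo reporter on the maternal allele, then incubated 40 hours at 37C. BetaGlo was added for 5 minutes at room temperature before a single luminescence read.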
HBB splicing = hemoglobin beta splicing modulation. HBB splicing reporter cell assay, activation; EGFP reporter with mutant IVS2-654 intron; response scale: normalised to 500 nM splice-correcting PNA. Potency, µM (top dose mostly 46.1 µM), for the others: at the top dose activation, actives largely listed as activators. 0.06% of 65,000 active; also: potency is read from the fitted curve at half-maximal effect; 0% is about no effect
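Compounds were applied for 2 days to HeLa EGFP-654 cells, 500/well in Optimem with 2% FCS. The reporter's EGFP is disrupted by mis-splicing of beta-globin intron IVS2-654. Readout: summed well GFP fluorescence from 488 nm laser scanning; reference was 500 nM antisense […] 654 PNA.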
* = called active by the depositor; ? = inconclusive; . = not tested or not shown; [ ] = remark or other dose. Unless noted, calls follow the shape of the dose curve; as a rule, active = well fitted curve in the direction sought with a large enough effect; inconclusive = small, poorly fitted or top-dose-only effect, or another doubt; inactive = no such curve, though single readings can be large; an effect the other way counts as inactive or inconclusive.

SMILES	IkB sig inh	CRE Fsk mod	GFP derepression	Peg3 imprint	HBB splicing
Cc1cccc(CSc2nc(=O)c3c(n2C)NC(=O)CC3c2cc(F)cc(F)c2)c1 (centres undefined)	?	.	.	-15.7%[10.9 µM]	.
CCc1ccc2oc(-c3cccc(NC(=O)C(C)(C)Oc4ccc(Br)cc4)c3)nc2c1	?	.	.	3.6%[10.9 µM]	.
COc1ccc(-n2nc(C(=O)N3CCC(C)CC3)c3c4ccccc4n(C)c3c2=O)cc1Cl	?	.	.	11.7%[10.9 µM]	.
Cc1ccccc1C(=O)OCn1nnc2ccccc2c1=O	0.8%	12.6µM*	.	-7.9%	1.2%
COc1ccc(-c2nc(C#N)c(N3CCCCCC3)o2)cc1OC	-4.4%	1.26µM*	0.0%	-26.9%	-0.5%[0.369 µM]
Cc1ccc(-c2nn(C)c(=O)c3ccccc23)cc1S(=O)(=O)N1CCOCC1	1.7%	3.16µM*	-1.7%	-8.8%	0.3%
CCC(=O)Nc1nn(C)c2nc3c(C)cccc3cc12	-2.2%	10µM*	-2.0%	-3.2%	6.9%[1.84 µM]
CC(C)c1ccc(NC(=O)CN2C(=O)COc3ccc(S(=O)(=O)N4CCCCCC4)cc32)cc1	0.0%	.	.	-18.3%[10.9 µM]	.
Cc1nc2ccc(Nc3nc4cc(S(=O)(=O)N5CCOCC5)ccc4o3)cc2s1	1.9%	12.6µM*	1.3%	-16.2%	-0.9%
O=C(CSc1nc(Nc2ccccc2)nc(N2CCOCC2)n1)N1CCc2ccccc21	-3.0%	3.98µM*	-2.1%	0.3%	2.2%
COc1ccccc1NC(=O)CSc1oc(-c2cccs2)nc1S(=O)(=O)c1ccccc1	?	.	.	-5.7%[10.9 µM]	.
COc1cccc(-c2ccc3ncnc(N(C)C)c3c2)c1	-2.9%[11.4 µM]	18.0%	14.3%[9.22 µM]	-16.1%	-0.8%
C=CCNC(=O)c1c(N)n(-c2cccc(S(N)(=O)=O)c2)c2nc3ccccc3nc12	-1.1%	10µM*	8.7%	-8.0%	2.4%[57.5 µM]
O=C(NC1CCCC1)c1ccc2c(c1)N(Cc1ccc(C(F)(F)F)cc1)C(=O)c1ccccc1S2	0.4%	.	.	-8.5%[10.9 µM]	.
CCOc1ccc(C(=O)N2CCc3cc(OC)c(OC)cc3C2COc2ccc3c(C)cc(=O)oc3c2)cc1OCC (centres undefined)	-2.0%	.	.	22.9%[10.9 µM]	.
CCOC(=O)C1CCCN(C(=O)c2cc3c(-c4cccc(OC)c4)nn(C)c3s2)C1 (centres undefined)	?	3.16µM*	2.1%	-29.3%	-3.2%
COc1ccc(CNC(=O)c2oc3c(c2C)-c2nn(Cc4ccc(Cl)cc4)cc2CC3)cc1	?	.	.	-8.5%[10.9 µM]	.
COc1cccc(Nc2ncc3nc(C)c(=O)n(C[C@H]4CCCO4)c3n2)c1	-4.1%[11.4 µM]	2.51µM*	8.1%[9.22 µM]	-5.5%	-0.1%
CCn1c2ccccc2c2nnc(SCC(=O)c3ccccc3)nc21	-7.7%	3.16µM*	2.5%	-6.8%	3.6%
O=C(Nc1cc(C(F)(F)F)ccc1N1CCOCC1)c1cccnc1	-2.1%	15.0%	1.6%	-9.6%	-0.4%
CC(C)CNC(=O)c1c(N)n(/N=C/c2cccnc2)c2nc3ccccc3nc12	.	.	6.1%[20.6 µM]	.	.
Cc1cccc2cc3c(NC(=O)C(C)C)nn(C)c3nc12	0.3%	3.16µM*	-4.1%	-7.0%	4.3%[57.5 µM]
COC(=O)c1ccc(OCC2c3cc(OC)c(OC)cc3CCN2C(=O)c2ccc(OC)cc2)cc1 (centres undefined)	-0.4%	.	.	-10.1%[10.9 µM]	.
CC(C)Sc1nc2c(cnn2-c2ccc(F)cc2)c(=O)[nH]1	-3.1%	3.16µM*	.	-0.6%	0.5%
C/C=C/Cn1c(SCc2ccc(C)cc2)nc2c1c(=O)[nH]c(=O)n2C	0.2%	12.6µM*	1.2%	.	.
SMILES	IkB sig inh	CRE Fsk mod	GFP derepression	Peg3 imprint	HBB splicing
COc1ccc(-c2nc(C#N)c(NCCc3ccccc3)o2)cc1OC	?	?	2.6%	-57.7%	4.5%[0.369 µM]
COc1ccc(CCNc2oc(Cc3ccccc3)nc2C#N)cc1OC	?	10µM*	4.1%	10.7%	-0.2%[1.84 µM]
CCN1CCN(c2ncnc3c2nnn3Cc2ccccc2)CC1	0.0%	-3.1%	2.3%	-7.3%	.
CCn1nc(C(=O)OCC(=O)c2c[nH]c3ccccc23)c2ccccc2c1=O	?	3.98µM*	-0.9%	-12.5%	4.3%[57.5 µM]
Cn1nc(-c2ccc(Cl)cc2)c2cc(C(=O)N3CCOCC3)sc21	-1.7%	6.31µM*	.	0.2%	-0.4%
C=CCSc1nc2c(c(=O)[nH]c(=O)n2C)n1C(C)C	-1.1%	10µM*	0.0%	0.4%	.
COc1ccc(-c2onc(C)c2C)cc1S(=O)(=O)N1CCN(c2cc(C)ccc2C)CC1	0.2%	.	.	-8.7%[10.9 µM]	.
CCOc1ccc(C2C(C#N)=C(N)SC(N)=C2C#N)cc1OC	.	.	2.6%[20.6 µM]	.	.
CC(C)Sc1nc2c(cnn2-c2ccccc2)c(=O)[nH]1	?	-5.2%	.	-14.7%	0.2%
Cc1cccc(CCNC(=O)CCc2c(C)nc3c(c(C)nn3-c3ccccc3)c2C)c1	?	.	.	-10.9%[10.9 µM]	.
Cc1ccc(-n2ncc3c(=O)[nH]c(SC(C)C)nc32)cc1	-2.3%	2µM*	.	-5.6%	0.0%
c1cncc(Nc2nc(-c3ccncc3)cs2)c1	-8.2%	?	0.0%	7.7%	-1.5%
Cc1ccc2c(c1)c1c(n2CC(O)Cn2nc(C)c(Br)c2C)C(=O)CCC1 (centres undefined)	0.1%	0.3%	3.8%	?	-0.5%
COc1cc(OC)c(NC(=O)Nc2cccc(OCc3cc(=O)n4ccccc4n3)c2)cc1Cl	?	.	.	8.9%[10.9 µM]	.
CCOc1ccc(CCNC(=O)Cn2ncn3c(cc4ccccc43)c2=O)cc1OCC	-0.2%	.	.	-2.2%[10.9 µM]	.
CC(=O)CC1OC(=O)C(Br)=C1NCc1ccccc1 (centres undefined)	?	?	12.6µM*	-32.0%	5.7%
CCn1c2ccccc2c2nnc(SCC(=O)Nc3ncccn3)nc21	-2.4%	10µM*	10.2%	-11.8%	-1.4%
COc1ccc(-c2noc(-c3ccccc3-c3ccccc3)n2)cc1OC	1.9%	7.94µM*	-1.7%	-15.7%	0.0%
Cc1ccccc1-n1nc2c(c1NC(=O)c1cc3ccccc3oc1=O)CS(=O)(=O)C2	-0.4%	1.58µM*	0.0%	4.5%	1.7%[0.369 µM]
CCc1ccc(CNC(=O)c2cnc3sc(N(CC)CC)nn3c2=O)cc1	-6.6%	.	.	-4.1%[10.9 µM]	.
CSc1ncccc1C(=O)OCC(=O)Nc1cc(C(F)(F)F)ccc1N1CCOCC1	?	12.6µM*	-3.7%	-11.9%	-0.5%[57.5 µM]
